Data on 39 compounds can be found in PubChem BioAssay (NCATS).

Structures are written as SMILES. Values joined by “and” are separate entries in the source; they are usually repeats but may differ in a detail not shown here. Identical values can stand only once. Records with an inconclusive call do not appear. Active and inactive are the calls of the source. Unless noted, calls come from the whole dose curve; as a rule, active = well fitted curve in the direction sought with a large enough effect; inconclusive = small, poorly fitted or top-dose-only effect, or another doubt; inactive = no such curve, though single readings can be large or run the other way.

One assay can be described thus: qHTS Assay for Identifying Gametocytocidal Compounds (AID 743244).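 For max response: % is set by controls: 0 for no effect and ±100 for the full control effect; actives lower the fluorescent signal which means gametocytes are killed.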 Note: potency is the fitted concentration of half-maximal effect. The note with it: P. falciparum 3D7 stage III-V gametocytes, alamarBlue, 72 h; max response: stronger effect = lower value. Put shortly: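 Viability read-out was resazurin reduction (alamarBlue, 24 h) measured at Ex 525/Em 598 nm. Beforehand, late-stage (III-V) 3D7 P. falciparum gametocytes at 20,000 cells/well were incubated with compound 72 h at 37C under 5% CO2.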
(In general: In qHTS, concentration-response curves come from the screen itself.)
Turning to `COc1ccc2c(c1OC)CN1CCc3cc4c(cc3C1C2)OCO4` (stereo unspecified), the max response was 4.63% (inactive).
On the same count and under the same terms, the same measure for `CC1OC(C)OC(C)O1` (stereo unspecified): -0.681% (inactive) and 11.3% (inactive).
With `OCCN1CCN(CCCN2c3ccccc3Sc3ccc(C(F)(F)F)cc32)CC1`, the Potency was 11.2 µM (active).
Take `COc1cc([C@@H]2c3cc4c(cc3[C@H](O)[C@H]3COC(=O)[C@H]23)OCO4)cc(OC)c1OC`: the max response is 11.4% (inactive).
Still for that read-out and setting: the result for `C[C@]12C/C(=C/O)C(=O)C[C@@H]1CC[C@@H]1[C@@H]2CC[C@@]2(C)[C@H]1CC[C@]2(C)O` reads 18.9% (inactive); that for `NCCc1cc(O)c(O)cc1O`, 0.974% (inactive); that for `CNC(=O)N1N=C(c2ccc(N)cc2)c2cc3c(cc2CC1C)OCO3` (stereo unspecified), -1.27% (inactive).
As for `CCN(CC)CCN1C(=O)CN=C(c2ccccc2F)c2cc(Cl)ccc21`, the max response was 9.52% (inactive).
Take `CCOC(=O)C1(c2ccccc2)CCN(CCC(C#N)(c2ccccc2)c2ccccc2)CC1`: the max response is 18.9% (inactive) and -7.07% (inactive).
`C[C@@H]1[C@@H](CC(C[C@H]2O[C@@H]3O[C@]4(C)CC[C@@H]5[C@H](C)CC[C@@H]([C@H]2C)[C@@]35OO4)C[S+](=O)([O-])c2ccc(COC(=O)N(C)C)cc2)O[C@@H]2O[C@]3(C)CC[C@H]4[C@H](C)CC[C@@H]1[C@@]24OO3` (stereo partly specified): the Potency was 0.0023 µM (active).
In the case of `C=C1C[C@@H]2[C@H](CC[C@]3(C)C(=O)CC[C@@H]23)[C@@]2(C)C=CC(=O)C=C12`, the max response is -0.643% (inactive).
On to `CN(C)C(=O)C(CCN1CCC(O)(c2ccc(Cl)cc2)CC1)(c1ccccc1)c1ccccc1`, for which the Potency is 11.2 µM (active) and 1.26 µM (active).
Turning to `CC1NCCOC1c1ccccc1` (stereo unspecified), the max response is 1.41% (inactive).
Same read-out and setting: the same measure for `CCCCC/C=C\C/C=C\C/C=C\C/C=C\CCCC(=O)NC1CC1`: 45.8% (inactive); for `CC(=O)Nc1cc([As](=O)(O)O)ccc1O`: 0.387% (inactive).
The same measure, in the same setting: the result for `NP(N)(=O)NC(=O)c1ccc(F)cc1` reads -2.45% (inactive); that for `CCN(CC)CCOC(=O)C(O)(c1ccccc1)c1ccccc1`, -7.9% (inactive); that for `Cc1cc(SCc2sc(-c3ccc(C(F)(F)F)c(F)c3)nc2C)ccc1OCC(=O)O`, 27.5% (inactive).
The same measure, in the same setting: the result for `CCC(C(N)=O)N1CCCC1=O` (stereo unspecified) reads -7.9% (inactive); that for `Cn1c(CCCC(=O)O)nc2cc(N(CCCl)CCCl)ccc21`, -0.45% (inactive).
Regarding `C[C@@H]1[C@@H](C(=O)C[C@H]2O[C@@H]3O[C@]4(C)CC[C@@H]5[C@H](C)CC[C@@H]([C@H]2C)[C@@]35OO4)O[C@@H]2O[C@]3(C)CC[C@H]4[C@H](C)CC[C@@H]1[C@@]24OO3`, the Potency is 0.0066 µM (active).
Regarding `CC(C)(N)Cc1ccc(Cl)cc1`, the max response was 12.2% (inactive).
For the compound `COc1ccc(C(=O)c2c(C)n(CCN3CCOCC3)c3ccccc23)cc1`, the max response is 6.23% (inactive) and 9.75% (inactive).
`CCN(C(C)=O)c1cccc(-c2ccnc3c(C#N)cnn23)c1`: the max response was 4.87% (inactive).
Still for that read-out and setting: the result for `CCC(COC(=O)c1cc(OC)c(OC)c(OC)c1)(c1ccccc1)N(C)C` (stereo unspecified) reads 10.7% (inactive).
For the compound `CC1=C2C[C@@H]3[C@@H](CC=C4C[C@@H](O)CC[C@@]43C)[C@@H]2CC[C@]12O[C@H]1C[C@H](C)CN[C@H]1[C@H]2C`, the Potency is 23.5 µM (active).
In the case of `O=C1CC[C@@]2(O)[C@H]3Cc4ccc(O)c5c4[C@@]2(CCN3CC2CC2)[C@H]1O5`, the max response is 19% (inactive).
In the case of `O=C(NC(O)C(Cl)(Cl)Cl)NC(O)C(Cl)(Cl)Cl` (stereo unspecified), the max response was -4.63% (inactive).
For the compound `CNC(=O)c1ccc(N2C(=S)N(c3ccc(C#N)c(C(F)(F)F)c3)C(=O)C23CCC3)cc1F`, the max response was -1.03% (inactive).
For the compound `O=C(O)C(=O)c1cn(Cc2ccccc2)c2ccc(-c3ccc(OC(F)(F)F)cc3)cc12`, the max response was 14.9% (inactive).
In the case of `Cc1sc2c(c1C)C(c1ccc(Cl)cc1)=N[C@@H](CC(=O)OC(C)(C)C)c1nnc(C)n1-2`, the max response was -19.5% (inactive).
Take `CC(C)(C)NCC(O)c1cc(Cl)c(N)c(Cl)c1` (stereo unspecified): the max response is -5.19% (inactive).
Still for that read-out and setting: the result for `CC[N+](CC)(CC)CC` reads -4.6% (inactive) and 7.33% (inactive).
Still for that read-out and setting: the same measure for `Cc1c(OCC(F)(F)F)ccnc1CS(=O)c1nc2ccccc2[nH]1` (stereo unspecified): 1.82% (inactive).

A short description of a further assay: qHTS profiling for inhibitors of Plasmodium falciparum (3D7) proliferation (AID 743322; call rule not given here;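 note: infected erythrocytes exposed to compound for 72 h before lysis; 100% = DMSO vehicle wells and 0% = 0.29 µM artemisinin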). The note with it: P. falciparum 3D7 proliferation; at 28.7 µM (top of the series). Put shortly:
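Erythrocytes infected with P. falciparum (0.3% parasitemia, 2.5% hematocrit) incubated with compounds 72 h at 37 C, 5% CO2. Lysis with saponin/Triton buffer containing SYBR Green I, overnight at room temperature in the dark; DNA fluorescence (485/535 nm) normalised to 0.29 uM artemisinin and DMSO.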
As to `CN(C)CCN(C)CCc1ccc(Cl)c(Cl)c1`, the remaining parasite growth % (stronger effect = lower value) was 55.4%.
Take `COc1cc([C@@H]2c3cc4c(cc3[C@H](O)[C@H]3COC(=O)[C@H]23)OCO4)cc(OC)c1OC`: the remaining parasite growth % (stronger effect = lower value) was 68.4% and 104%.
The same measure, in the same setting: the same measure for `CNC(=O)N1N=C(c2ccc(N)cc2)c2cc3c(cc2CC1C)OCO3` (stereo unspecified): 46.2%; for `C[C@@H]1[C@@H](CC(C[C@H]2O[C@@H]3O[C@]4(C)CC[C@@H]5[C@H](C)CC[C@@H]([C@H]2C)[C@@]35OO4)C[S+](=O)([O-])c2ccc(COC(=O)N(C)C)cc2)O[C@@H]2O[C@]3(C)CC[C@H]4[C@H](C)CC[C@@H]1[C@@]24OO3` (stereo partly specified): -0.6%; for `CS(=O)c1ccc(-c2nc(-c3ccc(F)cc3)c(-c3ccncc3)[nH]2)cc1` (stereo unspecified): 64.7%.
The same measure, in the same setting: the same measure for `CCCCC/C=C\C/C=C\C/C=C\C/C=C\CCCC(=O)NC1CC1`: 6.79%; for `Oc1cn2c(n1)Nc1ccc(Cl)c(Cl)c1C2`: 107%.
On to `Cc1cc(SCc2sc(-c3ccc(C(F)(F)F)c(F)c3)nc2C)ccc1OCC(=O)O`, for which the remaining parasite growth % (stronger effect = lower value) is 101%.
Still for that read-out and setting: the result for `Cn1c(CCCC(=O)O)nc2cc(N(CCCl)CCCl)ccc21` reads 92.7%.
Consider `C[C@@H]1[C@@H](C(=O)C[C@H]2O[C@@H]3O[C@]4(C)CC[C@@H]5[C@H](C)CC[C@@H]([C@H]2C)[C@@]35OO4)O[C@@H]2O[C@]3(C)CC[C@H]4[C@H](C)CC[C@@H]1[C@@]24OO3`, for which the remaining parasite growth % (stronger effect = lower value) is -0.0732%.
Same read-out and setting: the same measure for `COC1(CS(=O)c2ccccc2)CCN(CCc2c[nH]c3ccc(F)cc23)CC1` (stereo unspecified): 23.6%; for `COc1ccc(C(=O)c2c(C)n(CCN3CCOCC3)c3ccccc23)cc1`: 111%; for `CC1=C2C[C@@H]3[C@@H](CC=C4C[C@@H](O)CC[C@@]43C)[C@@H]2CC[C@]12O[C@H]1C[C@H](C)CN[C@H]1[C@H]2C`: 66.1%.
Still for that read-out and setting: the result for `CNC(=O)c1ccc(N2C(=S)N(c3ccc(C#N)c(C(F)(F)F)c3)C(=O)C23CCC3)cc1F` reads 74.2%; that for `O=C(O)C(=O)c1cn(Cc2ccccc2)c2ccc(-c3ccc(OC(F)(F)F)cc3)cc12`, 110%.
For `Cc1sc2c(c1C)C(c1ccc(Cl)cc1)=N[C@@H](CC(=O)OC(C)(C)C)c1nnc(C)n1-2`, the remaining parasite growth % (stronger effect = lower value) was determined as 4.84%.
`Cn1cc(C2=C(c3cn(C4CCN(Cc5ccccn5)CC4)c4ccccc34)C(=O)NC2=O)c2ccccc21`: the remaining parasite growth % (stronger effect = lower value) worked out at 94.2%.
